Rows were chosen to be rich in hits. Some 6.8% of all compounds tested hit in one or more screens of this group.
T_cruzi_growth-1: inhibitors of T. cruzi proliferation. T. cruzi beta-gal in NIH3T3, GalScreen luminescence, 90 h. inhibition, % at 8.34 µM. actives 5.9% (n = 77,000). AID 624255;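 active = mean inhibition above about 93%, with at least 55% of replicates each passing it, limit read from the data, passing the limit was not always enough; inconclusive = only one of those two conditions holds; inactive = neither condition holds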
C_diff_growth: blocks growth of Clostridium difficile; Clostridium difficile clinical isolate growth, OD600, 24 h; stronger effect = lower value; growth activity, negative = inhibition, % at 16 µg/mL (by protocol); actives 0.25% (n = 86,000);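 active = mean growth activity at or below -80% and every replicate also at or below -80%; inconclusive = mean at or below -80% but some replicate above -80%; inactive = mean growth activity above -80%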;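 also: 0% = DMSO wells and -100% = levofloxacin 16 µg/mL wells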
Pf_Dd2_growth: P. falciparum Dd2 growth inhibition; SYBR Green, 72 h; stronger effect = lower value; activity change, % at 10 µM; actives 2.3% (n = 94,000); AID 1159554; in the data active = activity change below about -80%; inconclusive = no clear call, values can overlap the other calls
T_cruzi_growth-2: inhibitors of T. cruzi proliferation. shares compounds with T_cruzi_growth-1. T. cruzi beta-gal in NIH3T3, GalScreen luminescence, 90 h. inhibition, % at 8.35 µM. actives 72% (n = 5,600). AID 651739;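 active = mean replicate inhibition above about 95% and at least 55% of replicates individually reaching it, limit read from the data; inconclusive = only one of the two criteria is met; inactive = neither criterion is met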
T_cruzi_growth-3: inhibitors of T. cruzi proliferation; shares compounds with T_cruzi_growth-1; T. cruzi beta-gal in NIH3T3, GalScreen luminescence, 90 h; inhibition, % at 2.09 µM; actives 21% (n = 5,600); AID 651740;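 active = mean inhibition above about 95%, with at least 55% of replicates also reaching it, limit read from the data; inconclusive = meets just one of the two conditions; inactive = meets neither condition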;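 also: plate controls were neutral control median for no effect and positive control median for full effect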
NIH3T3_tox: NIH/3T3 (mouse) viability loss; actives 14% (n = 5,600); AID 651742; NIH/3T3 viability, CellTiter-Glo ATP luminescence, 90 h; cytotoxicity (signal decrease), % at 8.35 µM; shares compounds with T_cruzi_growth-1;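 active = mean signal decrease across replicates above about 35% based on untreated-well scatter, with enough replicates individually passing, limit read from the data; inconclusive = no rule stated though some were filed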;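 also: 0% = median of neutral control wells and 100% = median of positive control wells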
3T3_cytotox_2: NIH/3T3 (mouse) viability loss. inhibition, % at 24.9 µM. shares compounds with T_cruzi_growth-1. NIH/3T3 viability, CellTiter-Glo ATP luminescence, 90 h. actives 56% (n = 5,600);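 active = mean loss of cell viability signal at or above a set limit, and enough replicates individually reaching it; inconclusive = meets only the mean limit or only the replicate share; inactive = meets neither condition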;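 also: 0% = median of neutral control wells and 100% = median of positive control wells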
* = called active by the depositor; ? = inconclusive; . = no result given; ! = not confirmed by another sample.

SMILES T_cruzi_growth-1 C_diff_growth Pf_Dd2_growth T_cruzi_growth-2 T_cruzi_growth-3 NIH3T3_tox 3T3_cytotox_2
COCC(=O)N1CCCCN2[C@H](CO)[C@@H](c3ccc(-c4ccc(C)cc4)cc3)[C@@H]2C1 -19.1 -10.9 14.1 . . . .
COc1ccc(S(=O)(=O)N2C[C@@H](O)COC[C@H]3O[C@H](CC(=O)N[C@@H]4CCN(Cc5ccccc5)C4)CC[C@@H]32)cc1 82.6 -10.7 . . . . .
C[C@@H]1CN([C@@H](C)CO)C(=O)c2cccc(NC(=O)Nc3ccccc3)c2O[C@@H]1CN(C)Cc1ccncc1 -17.2 3.4 -25.6 . . . .
COc1ccc(S(=O)(=O)N(C)C[C@H]2Oc3ccc(NS(=O)(=O)c4cccs4)cc3C(=O)N([C@@H](C)CO)C[C@H]2C)cc1 38.5 -2.3 -22.3 . . . .
O=C(C[C@@H]1C[C@@H]2c3cc(NC(=O)c4ccc5c(c4)OCO5)ccc3O[C@@H]2[C@@H](CO)O1)NCc1cc(F)ccc1F 98.7* . -7.5 68.1 14.8 6.3 -1.9
Cc1cc(C(=O)Nc2cccc3c2O[C@H](CN(C)C)[C@H](C)CN([C@@H](C)CO)C3=O)n(C)n1 ? 1.7 10.6 26.3 -16.3 6.1 1.5
C[C@@H]1CCCCO[C@H](CN(C)C(=O)C2CCCCC2)[C@@H](C)CN([C@H](C)CO)C(=O)c2cc(NC(=O)CCCCCC(=O)Nc3ccccc3N)ccc2O1 17.1 -5.5 -33.3 . . . .
CCCNC(=O)[C@H]1[C@H](CO)[C@H]2Cn3c(ccc(C4=CCCC4)c3=O)[C@@H]1N2C(=O)CC 45.1 1.7 . . . . .
O=C(Nc1cccc(F)c1)N[C@H]1CC[C@H](CCNS(=O)(=O)c2cccc(Cl)c2)O[C@@H]1CO 152.1* . -31.7 63.1 15.2 -1.2 18.1
COc1ccc(NC(=O)N(C)C[C@H]2OCCCC[C@H](C)Oc3ccc(NC(=O)CCCN(C)C)cc3C(=O)N([C@H](C)CO)C[C@@H]2C)cc1 -28.3 -9.3 19.1 . . . .
CN1c2ccc(Br)cc2[C@@H]2[C@@H](CCN2C(=O)C2CC2)[C@H]1CO 60.7 -4.5 -46.8 . . . .
CC(C)NC(=O)N1CCCCN2[C@H](CO)[C@H](c3ccc(C4=CCCC4)cc3)[C@@H]2C1 117.0* -5.6 18.4 113.2* 105.9* 7.5 -8.2
C[C@H](CO)N1C[C@H](C)[C@H](CN(C)Cc2ccncc2)Oc2ccc(NC(=O)Cc3ccccc3)cc2C1=O 16.4 1.7 12.4 . . . .
CCCc1cn(CC[C@@H]2CC[C@H](NC(=O)C3CCCCC3)[C@H](CO)O2)nn1 -40.4 . -1.2 . . . .
C[C@H](CO)N1C[C@H](C)[C@@H](CN(C)Cc2ccccn2)Oc2ncc(C#CCC3CCCC3)cc2C1=O 88.9 -20.1 -27.6 . . . .
COc1ccc(S(=O)(=O)N(C)C[C@H]2OCCCC[C@H](C)Oc3ccc(NC(=O)Cc4ccccc4)cc3C(=O)N([C@@H](C)CO)C[C@@H]2C)cc1 ? -0.2 -82.5* 106.8* 43.0 -10.0 -18.4
C[C@@H]1CN([C@@H](C)CO)C(=O)c2cc(NC(=O)Nc3ccc(C(F)(F)F)cc3)ccc2O[C@@H]1CN(C)C(=O)NC1CCCCC1 . 17.0 -4.5 . . . .
O=C(c1ccccc1F)N1CC(=O)N2[C@@H](CO)[C@@H](c3ccc(-c4cccnc4)cc3)[C@@H]2C1 . -5.6 -4.2 . . . .
C[C@H](CO)N1C[C@H](C)[C@H](CN(C)S(=O)(=O)c2cn(C)cn2)OCCCC[C@H](C)Oc2ccc(NC(=O)c3ccccc3)cc2C1=O -4.1 3.8 -42.7 . . . .
Cc1noc(C)c1S(=O)(=O)Nc1ccc2c(c1)C(=O)N([C@H](C)CO)C[C@@H](C)[C@H](CN(C)CC1CCCCC1)OCCCC[C@@H](C)O2 40.3 6.9 -45.7 . . . .
CO[C@@H]1CN(C)C(=O)c2ccc(NS(=O)(=O)c3cccc(C)c3)cc2OC[C@@H](C)N(Cc2cc(F)ccc2F)C[C@H]1C 98.0* -3.1 -45.0 105.9* 47.9 -15.1 1.7
C[C@H]1CCCCO[C@H](CN(C)S(C)(=O)=O)[C@@H](C)CN([C@@H](C)CO)C(=O)c2cc(NS(=O)(=O)c3cn(C)cn3)ccc2O1 37.9 -2.5 65.4 . . . .
C[C@@H]1CCCCO[C@@H](CN(C)S(=O)(=O)c2ccc(F)cc2)[C@H](C)CN([C@@H](C)CO)C(=O)c2cc(NC(=O)Nc3ccc(F)cc3)ccc2O1 98.4* -0.4 -44.5 104.9* 50.7 0.4 -5.3
Cc1ccc(S(=O)(=O)N[C@H]2CC[C@H](CCNC(=O)C3CCC3)O[C@H]2CO)cc1 . -0.5 -19.0 . . . .
COCC#Cc1ccc2c(c1)O[C@H](CN(C)Cc1ccccn1)[C@H](C)CN([C@H](C)CO)S2(=O)=O 15.2 2.2 -1.0 . . . .
SMILES T_cruzi_growth-1 C_diff_growth Pf_Dd2_growth T_cruzi_growth-2 T_cruzi_growth-3 NIH3T3_tox 3T3_cytotox_2
O=C(Nc1cc(F)ccc1F)N1CCCCN2[C@H](CO)[C@@H](c3ccc(-c4ccncc4)cc3)[C@H]2C1 57.5 1.8 -23.6 . . . .
CCS(=O)(=O)N1CC(=O)N2[C@H](CO)[C@@H](c3ccc(C#CCC4CCCC4)cc3)[C@H]2C1 . -11.3 -16.7 . . . .
CCC(=O)N[C@@H]1CC[C@H](CC(=O)NCCN2CCCCC2)O[C@@H]1CO -101.8 . 12.6 . . . .
C[C@@H]1CN([C@H](C)CO)S(=O)(=O)c2ccc(C#CC3CC3)cc2O[C@H]1CN(C)C(=O)c1cccc(F)c1 . 22.6 -46.2 . . . .
C/C=C/c1ccc2c(c1)O[C@H](CN(C)C(=O)Nc1ccc(C(F)(F)F)cc1)[C@H](C)CN([C@H](C)CO)S2(=O)=O 99.8* 7.4 -0.9 96.2* 90.3 38.0* 90.2*
C[C@@H]1CCCCO[C@@H](CN(C)S(=O)(=O)c2cccs2)[C@H](C)CN([C@H](C)CO)C(=O)c2cc(NC(=O)CCC(F)(F)F)ccc2O1 33.7 -4.5 -57.0 . . . .
C[C@H](CO)N1C[C@H](C)[C@H](CN(C)C(=O)C2CCCCC2)Oc2ncc(/C=C/c3ccccc3)cc2C1=O 85.0 -6.4 ? . . . .
CCCN1[C@@H]2Cn3c(ccc(-c4cccnc4)c3=O)[C@H]1[C@@H](C(=O)NCCc1cn(C)cn1)[C@@H]2CO 51.4 0.1 . . . . .
O=C(Nc1ccccc1)N1CCCCN2[C@H](CO)[C@H](c3ccc(-c4ccccc4)cc3)[C@@H]2C1 112.5* -7.4 -33.2 108.7* 31.5 -13.9 13.1
Cc1cccc(-c2ccc([C@H]3[C@H](CO)N4CCCCN(C(=O)c5ccc6c(c5)OCO6)C[C@@H]34)cc2)c1 113.8* 8.4 -55.3 102.6* 49.1 32.9 103.4*
C[C@@H]1CCCCO[C@@H](CN(C)Cc2ccc(C(F)(F)F)cc2)[C@@H](C)CN([C@@H](C)CO)C(=O)c2cc(NS(=O)(=O)c3ccc(Cl)cc3)ccc2O1 97.1* 27.4 -33.2 87.3 112.6* 27.7 102.5*

Bioassay records: PubChem, Broad Institute
